According to the supplement of paper PMC6897291:
Counter-ions that a name gives are not always drawn.

Test system: U-2932
Assay: growth inhibition by drug plus 177Lu-lilotomab satetraxetan (1 - RLU/untreated control) (fraction); higher = stronger inhibition
Details: 1000 nM; time (day): 3; 177Lu-lilotomab satetraxetan 1 ug/ml
Procedure, shortened: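 A radiolabelled anti-CD37 antibody conjugate (~600 MBq/mg) was applied for 18 h at 0.5 µg/ml to RIVA and 1 µg/ml to U-2932 cells, with untreated cells run alongside. All cells were washed and seeded at 3,000 cells/well onto library-printed plates at 10/100 nM (RIVA) or 10/1,000 nM (U-2932). Growth inhibition was based on RealTime-Glo luminescence compared with untreated no-drug wells. Daily reads began on day 3 after 1 h at 37°C, with each value being 1 − RLU/mean of the 48 such wells on that plate.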

SMILES	growth inhibition by drug plus 177Lu-lilotomab satetraxetan
Nc1nc2[nH]cc(CCc3ccc(C(=O)N[C@@H](CCC(=O)O)C(=O)O)cc3)c2c(=O)[nH]1 [Pemetrexed]	0.893
COc1cc2nccc(Oc3ccc(NC(=O)Nc4cc(C)on4)c(Cl)c3)c2cc1OC [Tivozanib (AV-951)]	0.13
CCC(=O)N1CCN(c2ccc(-n3c(=O)ccc4cnc5ccc(-c6cnc7ccccc7c6)cc5c43)cc2C(F)(F)F)CC1 [Torin 1]	0.904
COc1cccc2c1C(=O)c1c(O)c3c(c(O)c1C2=O)C[C@@](O)(C(=O)CO)C[C@@H]3O[C@H]1C[C@H](N)[C@@H](O)[C@H](C)O1 [Epirubicin Hydrochloride]	0.965
Clc1ccc(Nc2nnc(Cc3ccncc3)c3ccccc23)cc1 [Vatalanib dihydrochloride (PTK787)]	-0.0725
COc1cc2nccc(Oc3ccc(NC(=O)C4(C(=O)Nc5ccc(F)cc5)CC4)cc3)c2cc1OC [XL-184 free base (Cabozantinib)]	0.112
C[C@@H](O[C@H]1OCCN(Cc2n[nH]c(=O)[nH]2)[C@H]1c1ccc(F)cc1)c1cc(C(F)(F)F)cc(C(F)(F)F)c1 [Aprepitant (MK-0869)]	-0.075
COc1cc2c(cc1O)CC[C@@H]1[C@@H]2CC[C@]2(C)[C@@H](O)CC[C@@H]12 [2-Methoxyestradiol]	0.704
CNCc1ccc(-c2[nH]c3cc(F)cc4c3c2CCNC4=O)cc1	0.0393
CC[C@@]1(O)C(=O)OCc2c1cc1n(c2=O)Cc2cc3c(CN(C)C)c(O)ccc3nc2-1 [Topotecan HCl]	0.97
